Screening data deposited in PubChem BioAssay by several laboratories.
A selection: hits, their analogues and other compounds. The true share with any hit is near 1.5%.
LANA DNA inh: inhibitors of KSHV LANA C-terminal domain DNA binding; inhibition, % at 9 µM; 0.078% of 340,000 active; MBP-C-LANA/FAM-LBS DNA binding, fluorescence polarization;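 active means highest replicate inhibition at or above 60% at 9 µM, even if other replicates fall short; inactive means all replicates below 60% inhibition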;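 further: 0% = neutral control wells and 100% = 4 µM acridine orange control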
E coli Lon inh: inhibitors of E. coli Lon protease; purified E. coli Lon protease, fluorescence polarization; inhibition, % at 7.94 µM; 0.42% of 360,000 active; in the data active means inhibition above about 13%, passing the limit was not always enough;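 further: 0% = enzyme with probe and DMSO and 100% = no enzyme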
LANA-H2A inh: blocks KSHV LANA binding to histone H2A/H2B. Q9QR71. cell-free LANA-H2A/H2B peptide, fluorescence polarization. inhibition, % (no concentration beside the values). 0.6% of 320,000 active. AID 2629; in the data active means inhibition mostly above about 10%, no sharp cut-off; inactive means mostly below about 6.7%
Keap1 Nrf2 FP: inhibitors of human Keap1-Nrf2 protein-protein interaction; Q14145; 0.15% of 340,000 active; inhibition, % at 9.4 µM; AID 504523; Keap1 Kelch-Nrf2 peptide fluorescence polarization, 1536-well; in the data active means inhibition above about 12%;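 further: human Keap1 Kelch domain with fluorescein labeled Nrf2 9mer peptide probe; 0% = neutral control wells and 100% = peptide positive control; higher means more block of Keap1 binding to Nrf2 peptide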
EBV gp42 inh: EBV gp42 inhibition; Q1HVG2; Fluorescence polarization binding assay, mP read-out; inhibition, % (tested at 21.74 µM); 0.42% of 220,000 active; AID 1085; in the data active means inhibition above about 50%
Target sequence (Q1HVG2 whole entry, looked up): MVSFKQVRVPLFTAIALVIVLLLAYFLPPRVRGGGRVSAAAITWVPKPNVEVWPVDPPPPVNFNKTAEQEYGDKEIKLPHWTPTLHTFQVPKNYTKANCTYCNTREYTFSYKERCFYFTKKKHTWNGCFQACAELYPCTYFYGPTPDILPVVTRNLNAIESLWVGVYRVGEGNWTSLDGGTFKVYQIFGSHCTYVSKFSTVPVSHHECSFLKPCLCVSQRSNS
GLD-1 TGE inh: GLD-1-TGE RNA interaction inhibition (C. elegans); purified GLD-1 + fluorescein TGE RNA, fluorescence polarization; inhibition, % at 5.96 µM; 0.44% of 320,000 active; AID 2280;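 active means percent inhibition above a per-plate cutoff, the plate mean of test compounds plus 3 SD, cut at about 30% in these data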;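 further: 0% = DMSO wells with GLD-1 and probe and 100% = wells lacking GLD-1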
* marks the source's active call; other numbers are inactive results; i = inactive; x = no result shown; + = active, no number; ! = repeats disagree.

SMILES	LANA DNA inh	E coli Lon inh	LANA-H2A inh	Keap1 Nrf2 FP	EBV gp42 inh	GLD-1 TGE inh
c1ccc(-c2ccccc2OCCCN2CCCCCC2)cc1	-2	1	84*	-3	-11	1
CCN(CC)CCN(C(=O)c1ccc(C(=O)c2ccccc2)cc1)c1nc2ccc(OC)cc2s1	2	-4	-2	3	x	-3
CC1=[N+](C)N(c2ccccc2)C(=O)C1N=C/C=C/c1ccccc1 (stereo unspecified)	71*	0	3	-5	-9	6
Cc1cccc(N2C(=O)CN(Cc3sccc3C)C2=S)c1	-1	0	2	6	-27	-2
COc1ccc(S(=O)(=O)CCC(=O)N2CCN(c3ccc(C(C)=O)cc3)CC2)cc1	0	2	13*	-5	x	3
COC(=O)[C@]12CCCCC=C1N(Cc1ccco1)C(=O)[C@H](CC(=O)NCc1cccs1)C2	x	0	x	x	x	x
COc1ccc(-c2ccc(CCC(=O)O)n2CC2CCCO2)cc1 (stereo unspecified)	2	-15	6	-5	-4	-4
CCc1ccc(C(=O)C(C)OC(=O)Cc2n[nH]c(=O)c3ccccc23)cc1 (stereo unspecified)	0	8	-4	0	x	-1
CC(=O)Nc1ccc(CN2C(=O)C(C)(C)ON=C2c2ccc(C(F)(F)F)cc2)cc1	x	3	x	x	x	x
Cc1ccc2c(c1)CCO[C@@]21O[C@H](CCO)C[C@H](O)[C@H]1O	x	1	x	x	x	x
O=c1c(/C=N/Nc2ccccc2)c(Sc2nnnn2-c2ccccc2)nc2ccccn12	2	-130	x	0	152*	x
CN(C)c1ccc(NC(=O)CSc2nnc(-c3ccco3)c(-c3ccco3)n2)cc1	1	9	-12	-1	x	6
O=C(CSc1nnc(CNC(=O)c2ccc(F)cc2)o1)NCC1CCCO1 (stereo unspecified)	-1	4	18*	1	x	0
CN(C)S(=O)(=O)c1ccc(C(=O)N2CCN=C2SCc2cccnc2)cc1	2	-11	-4	-2	-18	-6
COc1ccc(C(CNC(=O)c2oc3c(Cl)cccc3c2C)N2CCCC2)cc1 (stereo unspecified)	-3	-8	22*	-1	x	1
CCN1CCC(O)(/C=C/c2ccc(C(C)C)cc2)C(C(=O)/C=C/c2ccc(C(C)C)cc2)C1 (stereo unspecified)	-1	-3	x	-9	x	x
CSC1=NSC2=NC(=O)/C(=C/c3coc4ccc(O)cc4c3=O)C(=N)N12	22	-384	-8	-156	63*	-50
CSc1ccc(S(=O)(=O)N2CCN(Cc3ccc4c(c3)OCO4)CC2)cc1	-3	-9	-2	-3	-7	-1
C=CC[C@@H](CC(=O)N[C@H](CO)Cc1ccccc1)C(=O)N[C@@H](COC(=O)[C@@H](CC=C)Cc1ccc(F)cc1)Cc1ccccc1	-2	1	175*	5	x	0
O=C(NCc1ccco1)c1cccc2c1C(=O)c1ccc(N3CCCC3)cc1S2(=O)=O	23	-30	6	-8	x	31*
Cn1c(CNC(=O)Nc2ccccc2)nnc1SCc1ccccc1	1	-22	-7	-3	-14	2
COc1ccc(OC)c(CC(=O)Nc2cc(S(=O)(=O)N3CCCCC3)ccc2C)c1	0	-6	71*	3	x	-1
Cc1cccc(N2C(=O)CN(Cc3cccs3)C2=S)c1	-1	-7	+	-4	-5	4
CC1O[C@@H]2O[C@](O[C@H](C)CC[C@@H](C)O)(c3ccccc3)O[C@@H]2C[C@H]1O (stereo partly specified)	-1	-3	-2	3	x	10
O=c1[nH]c(S)c(/C=C2\C=Nc3ccccc32)s1	x	12	2	x	63*	45*
SMILES	LANA DNA inh	E coli Lon inh	LANA-H2A inh	Keap1 Nrf2 FP	EBV gp42 inh	GLD-1 TGE inh
CCC(=O)Nc1ccc(C(=O)COC(=O)Cc2ccsc2)cc1	1	14	18*	-7	x	4
Cc1ccc(-c2nnn(CC(=O)N(CC(=O)NC3CCCC3)c3ccccc3F)n2)o1	0	-6	x	-1	x	x
c1ccc(-c2nc(-c3cccnc3)n[nH]2)cc1	x	x	-1	x	-14	9
Cc1csc(CCc2nc(C)cs2)n1	0	-2	8.4*	0	-7	8
COc1cc(/C=C2\SC(=O)N(Cc3ccc(Cl)cc3)C2=O)cc([N+](=O)[O-])c1O	0	-4	x	-2	90*	x
O=C(Nc1ccc(F)c(Cl)c1)C1CC(=O)N(Cc2ccco2)C1 (stereo unspecified)	1	-3	+	-6	x	1
O=C(O)CCC(=O)NNC(=O)COc1ccc2ccccc2c1Br	-2	-4	4	0	-7	3
C/C(CC(=O)NC12CC3CC(CC(C3)C1)C2)=N\NC(=O)c1cnccn1	1	-9	0	-3	-4	-7
COc1ccc2nc(N3C(=O)/C(=C/c4ccc(Cl)cc4)NC3=S)sc2c1	-2	-115	x	-2	54*	x
CSc1nsc(SCC(=O)Nc2ccc(C(C)=O)cc2)n1	0	-8	-2	-5	-15	4
COc1cc(SC)ccc1C(=O)Nc1nc2ccccc2[nH]1	-1	5	-1	-8	x	5
CC1(OC(=O)c2cccs2)C(=O)C=C2C=C(c3ccc(C#N)cc3)OC=C2C1=O (stereo unspecified)	x	x	2	x	x	6
O=C(Nc1ccccc1Cl)c1cccc(NC(=O)c2cccs2)c1	-1	-2	38*	-4	x	x
O=c1ccc2c(-c3ccccc3)c3ccc(O)cc3oc-2c1	142*	x	61*	98*	x	75*
COC(=O)c1cc(=O)c2c(ccc3oc(=O)ccc32)[nH]1	x	7	x	x	x	x
Cc1ccc(N2C(=O)c3cccc4c(N5CCN(C)CC5)ccc(c34)C2=O)c2cccnc12	x	x	14	x	159*	137*
COc1cc(/C=C2/SC(=S)N(Cc3ccccc3)C2=O)cc(Cl)c1O	-19	-108	-11	-6	x	-14
CC(C)CN(C(=O)c1ccc(N2CCCC2=O)cc1)c1c(N)n(Cc2ccccc2)c(=O)[nH]c1=O	-1	7	26*	-7	x	3
Cn1c(NCCc2ccccc2)cc(=O)n(C)c1=O	-2	-1	-1	-5	2	6
COc1cc(C2CC(C(F)(F)F)n3ncc(C(=O)O)c3N2)cc(OC)c1OC (stereo unspecified)	0	5	1	-2	173*	2
N#Cc1ccc(CCc2ccccc2)[nH]c1=O	3	-14	x	-4	x	x
COc1ccc(OCc2cc(C(=O)N3CCN(CC4CC4)CC3)no2)c(Cl)c1	1	7	26*	-3	x	1
CCCOc1cc(N(CC)CC)ccc1/C=C(/C#N)c1nc2ccc(C)cc2[nH]1	0	i	0	-6	92*	-42
